Laboratory results as given in PubChem BioAssay (EPA / NIEHS).
The source holds several records for some structures; these can differ, active in one and inactive in another. Activity calls are given as the source filed them. The calls were made as follows: active = hit-call score of the fitted dose curve at least 0.9, where 1 is the maximum; inconclusive = response in the unintended direction; inactive = score below 0.9.

molecular target: Estrogen receptor (Homo sapiens) (UniProt P03372); test: OT_ER_ERaERa_1440: Odyssey Thera (OT) 24-hour HEK293T Protein-Complementation Assay for Estrogen Receptor-alpha/-alpha Homodimer (AID 2283349);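 also: hits raise fluorescence above DMSO for agonists and antagonists alike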
Sequence (P03372 whole entry, looked up, the tested form may be a part): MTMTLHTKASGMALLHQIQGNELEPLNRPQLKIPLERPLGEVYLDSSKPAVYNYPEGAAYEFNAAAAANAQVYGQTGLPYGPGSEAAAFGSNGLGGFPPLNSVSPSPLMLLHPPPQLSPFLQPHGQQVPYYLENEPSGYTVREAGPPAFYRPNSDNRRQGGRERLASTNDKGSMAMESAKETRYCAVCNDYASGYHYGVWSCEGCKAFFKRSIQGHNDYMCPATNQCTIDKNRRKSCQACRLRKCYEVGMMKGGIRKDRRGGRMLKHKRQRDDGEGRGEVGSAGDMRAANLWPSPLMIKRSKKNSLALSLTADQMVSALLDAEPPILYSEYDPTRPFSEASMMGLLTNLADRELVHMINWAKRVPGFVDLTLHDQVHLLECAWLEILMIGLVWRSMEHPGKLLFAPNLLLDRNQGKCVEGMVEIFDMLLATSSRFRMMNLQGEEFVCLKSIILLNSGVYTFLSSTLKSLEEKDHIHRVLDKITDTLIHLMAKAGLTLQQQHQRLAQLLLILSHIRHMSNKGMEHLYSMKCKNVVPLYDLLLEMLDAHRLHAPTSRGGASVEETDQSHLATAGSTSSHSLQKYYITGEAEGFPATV
Procedure: OT_ER_ERaERa_1440 is a cell-based assay that uses HEK293T, a human kidney cell line, with measurements taken at 24 hours after chemical dosing in a 384-well plate.OT_ER_ERaERa_1440 is one of one assay component(s) measured or calculated from the OT_ER_ERaERa_1440 assay. It is designed to make measurements of protein fragment complementation, a form of binding reporter, as detected with fluorescence intensity signals by Protein-fragment Complementation technology.Data from the assay component OT_ER_ERaERa_1440 was analyzed into 1 assay endpoint. This assay endpoint, OT_ER_ERaERa_1440, was analyzed in the positive analysis fitting direction relative to DMSO as the negative control and baseline of activity. Using a type of binding reporter, measures of receptor for gain-of-signal activity can be used to understand the binding at the pathway-level as they relate to the gene ESR1. Furthermore, this assay endpoint can be referred to as a primary readout, because the performed assay has only produced 1 assay endpoint. To generalize the intended target to other relatable targets, this assay endpoint is annotated to the nuclear receptor intended target family, where the subfamily is steroidal.
Protein-fragment complementation assay, or PCA, is a method for the identification and quantification of protein-protein interactions. In the PCA, the proteins of interest ("bait" and "prey") are each covalently linked to fragments of a third protein (e.g. DHFR, which acts as a "reporter"). Interaction between the bait and the prey proteins brings the fragments of the reporter protein in close proximity to allow them to form a functional reporter protein whose activity can be measured. The OT ER alpha / ER alpha assay is a homodimer PCA of the ligand binding domain (amino acids 310-547) of human ER alpha stably expressed in HEK293T cells. […] Fluorescent signal in the basal state of the assay is very low and is primarily punctuate and cytoplasmic. Modulation of this assay is quantified as an increase in mean fluorescence intensity in the nucleus (for agonists) or in the nucleus and cytoplasm (antagonists) relative to vehicle controls, and can be quantified on a high content imaging device or a laser scanning cytometer. The latter instrument is favored for this assay because of the rapid mode of data acquisition, the ability to acquire data from the entire cell population in a well (as opposed to a fraction of the well on the high content devices) and the larger dynamic range typically achieved with this instrument. To assess sensitivity of the ER alpha/ER alpha LBD assay to ligand, cells were treated with the ER agonist 17 beta-estradiol (E2) in 10-point concentration- response format for 24 hours and monitored response on a laser scanning plate cytometer (Acumen eX3; TTP Lab Tech).

SMILES	outcome	AC50
Oc1cccc(O)c1	inactive	
CCCCCCCCCCCCN1CCCC1=O	inactive	
CCCCC(CC)COC(=O)CCCCC(=O)OCC(CC)CCCC (stereo not given)	inactive	
NC(=O)N1C(=O)C(C(=O)c2cc(Cl)cs2)c2cc(F)c(Cl)cc21 (stereo not given)	inactive	
COCC(C)O (stereo not given)	inactive	
CCCCCCC(=O)O	inactive	
CN1CCN(c2ccccc2/C=C2\SCCN(c3ccc(Cl)c(Cl)c3)C2=O)CC1	inactive	
CC[C@H](C)[C@@H](C(=O)O)n1sc2ccccc2c1=O	inactive	
CC#C[C@]1(O)CC[C@H]2[C@@H]3CCC4=CC(=O)CCC4=C3[C@@H](c3ccc(N(C)C)cc3)C[C@@]21C	inactive	
O=C(O)Cc1cc(I)c(Oc2cc(I)c(O)c(I)c2)c(I)c1	inactive	
CCCCC(CC)COC(=O)CCCCC(=O)OCc1ccccc1 (stereo not given)	inactive	
NC(=O)N(O)[C@@H]1C=C[C@H](Oc2cccc(Oc3ccc(F)cc3)c2)C1	inactive	
CC(=O)CC(C)(C)O	inactive	
Cc1cc(CCN2CCN(c3nsc4ccccc34)CC2)cc2c1NC(=O)CC2(C)C	inactive	
OCCC(F)(F)C(F)(F)C(F)(F)C(F)(F)C(F)(F)C(F)(F)C(F)(F)C(F)(F)F	inactive	
O=C(OCCOCCOC(=O)c1ccccc1)c1ccccc1	inactive	
Cc1cc(C)c(O)c(C)c1	inactive	
C#C[C@]1(O)CC[C@H]2[C@@H]3CCC4=CC(=O)CC[C@@H]4[C@H]3CC[C@@]21C	inactive	
CC(C)(C)c1ccc(O)c(C(C)(C)C)c1	inactive	
CCOC(=O)CC(O)(CC(=O)OCC)C(=O)OCC	inactive	

SMILES	outcome	AC50
CCCCCCCC(=O)O	inactive	
O=C1OC2(c3ccccc31)c1cc(Br)c(O)c(Br)c1Oc1c2cc(Br)c(O)c1Br		62.2 µM (active)
CCCCCCCCOC(=O)CCCCCCCCC(=O)OCCCCCCCC	inactive	
O=C(O)c1ccccc1C(c1ccc(O)cc1)c1ccc(O)cc1	inactive	
CCCOC(=O)c1ccc(O)cc1		31.2 µM (active)
CC1=C(/C=C/C(C)=C/C=C/C(C)=C/C(=O)O)C(C)(C)CCC1	inactive	
c1ccc2c(c1)Cc1ccccc1-2	inactive	
C=C(C)C(=O)OCCC(F)(F)C(F)(F)C(F)(F)C(F)(F)C(F)(F)C(F)(F)F	inactive	
Cc1ccc(S(=O)(=O)O)c(C)c1	inactive	56.2 µM (active)
c1ccc2c(c1)ccc1ccccc12	inactive	
CC(C)(C)CC(C)(C)c1ccc(O)c(-n2nc3ccccc3n2)c1	inactive	
CCc1nn(C2CCCCC2)c2cc(C3(C#N)CCC(C(=O)O)CC3)ccc12 (stereo not given)	inactive	
Cc1oc(-c2ccccc2)nc1CCOc1ccc(C[C@H](Nc2ccccc2C(=O)c2ccccc2)C(=O)O)cc1	inactive	
N#C[C@@H]1CC(F)(F)CN1C(=O)CNC1CC2CCC(C1)N2c1ncccn1 (stereo not given in full)	inactive	
CCCCOCCO	inactive	
COC(=O)CCCCC(=O)OC	inactive	
CCCCCCCCCCCCCCCS(=O)(=O)Oc1ccccc1	inactive	
c1ccc2cc3c(ccc4ccccc43)cc2c1	inactive	
OC1CCCCC1	inactive	
